# The entries come from a sample that favours hits as a whole.
# ST2 inh – inhibitors of human ST2 (IL1RL1) binding to IL-33, primary screen, biochemical, AlphaLISA; AID 1259354, 2018; AlphaLISA ST2-Fc/biotin-IL-33 interaction, 1 h; Interleukin-1 receptor-like 1 (Homo sapiens), Q01638; 78,000 tested, 2.3% active; inhibition, % for hits at 17 µM; in the data active = inhibition above about 30%
# Target sequence (Q01638 whole entry, looked up): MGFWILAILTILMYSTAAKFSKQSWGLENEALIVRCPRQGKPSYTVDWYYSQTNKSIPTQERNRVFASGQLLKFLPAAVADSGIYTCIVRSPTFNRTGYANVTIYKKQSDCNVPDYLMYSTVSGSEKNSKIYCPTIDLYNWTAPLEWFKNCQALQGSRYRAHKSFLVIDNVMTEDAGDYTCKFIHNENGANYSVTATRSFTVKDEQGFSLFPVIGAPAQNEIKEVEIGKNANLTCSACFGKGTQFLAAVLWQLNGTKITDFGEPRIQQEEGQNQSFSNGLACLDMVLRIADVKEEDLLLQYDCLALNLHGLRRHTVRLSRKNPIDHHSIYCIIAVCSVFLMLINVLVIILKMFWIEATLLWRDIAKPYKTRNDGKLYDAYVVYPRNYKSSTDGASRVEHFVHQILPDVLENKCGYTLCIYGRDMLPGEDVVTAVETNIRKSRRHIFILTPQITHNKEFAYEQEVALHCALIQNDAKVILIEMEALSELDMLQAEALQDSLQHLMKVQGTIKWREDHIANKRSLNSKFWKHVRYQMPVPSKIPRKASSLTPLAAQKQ
# Starred values were filed as active, the others as inactive; i = inactive; ! = not active in a repeat.
SMILES,ST2 inh
O=C1Nc2cc(Cl)c(Cl)cc2N(O)N1c1ccc([N+](=O)[O-])cc1,i
CC1CCN(c2nc3c(c(=O)n(C)c(=O)n3C)n2Cc2cccc(Br)c2)CC1,i
Cc1ccc(C(=O)CN2C3=NCCCN3c3ccccc32)cc1,i
COc1ccccc1/C=C/C1=NC(=C\c2ccc(Cl)c(Cl)c2)/C(=O)O1,i
Cc1ccccc1-c1cnc(-c2ccncc2)nc1C1CCCN(C(=O)c2ccc3ccccc3c2)C1 (stereo not drawn),i
O=C1CCCC2=C1C(c1cccc(O)c1)Nc1ccccc1N2 (stereo not drawn),i
NS(=O)(=O)c1ccc(NC(=O)C2CCN(C(=O)Cc3ccccc3)CC2)cc1,i
CCOC(=O)c1ccc2[nH]cc(C(=O)c3ccccc3)c(=O)c2c1,i
Cc1ccc(CCNC(=O)c2c[nH]c3ccc(S(=O)(=O)Nc4ccccc4F)cc3c2=O)cc1,i
Cc1ccc(-c2csc(NC(=O)c3cc(=O)c4ccccc4o3)n2)cc1C,i
COc1ccc(/C=c2\sc3n(c2=O)CN(c2cccc(F)c2)CN=3)cc1OC,i
NS(=O)(=O)c1ccc(NC(=O)c2ccco2)cc1,i
Cn1nc(-c2ccccc2)c2c1NC(=O)CC2c1ccc2nonc2c1 (stereo not drawn),i
O=C(CCC1CCN(C(=O)Cn2nc3ccccc3n2)CC1)NCC1CCCO1 (stereo not drawn),i
COC(=O)[C@@H](C)NC(=O)[C@H]1CN(S(=O)(=O)c2ccccc2)CCN1C(=O)c1cccs1,i
COc1ccccc1N1CCN(CC[C@H]2CN(C(=O)N3CCOCC3)CC[C@H]2CC(=O)O)CC1,33.0%*
CCN(CC)C(=O)C1CCCN(c2ccc([N+](=O)[O-])cc2S(=O)(=O)N2CCOCC2)C1 (stereo not drawn),i
COc1cc(Br)cc(/C=C2/NC(=O)NC2=O)c1O,i
Cc1ccc(S(=O)(=O)CCC(N)=O)cc1C,i
O=c1n(CCCn2cccc2)nc(C2CCNCC2)n1-c1ccccc1,30.0%*
CCOc1ccc(C2=C(CN(C)C)C(c3ccc(F)cc3)c3ccccc3O2)cc1 (stereo not drawn),40.0%*
CCc1nc2oc(C(=O)c3ccccc3)c(N)c2c2c1COC(C)(C)C2,40.0%*!
Cc1ccc(S(=O)(=O)N=C(Nc2ccccn2)c2ccccc2)cc1,i
O[C@@H]1C[C@@H](c2nc(-c3ccc(OC(F)(F)F)cc3)no2)N(Cc2ccccc2)C1,i
C=CCNC(=O)Nc1nc2c(s1)C[C@]1(C)CC[C@@H]3[C@H](OC(=O)[C@H]3C)[C@H]1[C@@H]2C,34.0%*
SMILES,ST2 inh
CCc1ccc(C(=O)c2c[nH]c3ccc(F)cc3c2=O)cc1,42.0%*
Fc1cccc2c1NC(c1ccc(Br)cc1)C1CC=CC21 (stereo not drawn),42.0%*
CS(=O)(=O)N1CCC(C(=O)NCCCN2CCCCCC2)CC1,i
Cc1ccc(-n2c(SCC(=O)N3CCCCCC3)nc3c(c2=O)SCC3)cc1,i
Cc1c(-c2ccc(Cl)cc2)n[nH]c1C(=O)N1CCCC2(CNC(=O)O2)C1 (stereo not drawn),i
N#Cc1nc(COc2ccc(Br)cc2)oc1N1CCCCC1,64.0%*
CCOc1ccc(CN2CCc3ccccc3C2)cc1,i
Cc1cccc(NC(=O)CN2C(=O)C(=O)c3ccccc32)c1,i
CCOC(=O)c1sc2c(c1NC(=O)c1ccc3c(c1)OCCO3)CCCC2,i
COc1ccc(/C=C2/C(C)=C(C#N)c3nc(N)c(C#N)c(C)c32)c(OC)c1,43.0%*
O=C(c1cc2c(s1)CCCCC2)N1CC[C@H](O)[C@@H](O)C1,i
CC(C)(C)CC(=O)Nc1ccccc1[N+](=O)[O-],i
Cc1nc(N2CCCC2)nc(-c2cccc(O)c2)c1C,i
Cc1cccc(-c2nc3cc([N+](=O)[O-])ccc3o2)c1,i
CCOC1=CC(c2ccc(F)cc2)Oc2ccccc21 (stereo not drawn),i
O=C(CCN1CCC(c2nnc3ccccn23)CC1)NC1CCCCCC1,i
Cc1ccc(N2C(=O)c3cccc([N+](=O)[O-])c3C2=O)cc1Cl,i
O=[N+]([O-])c1ccc(CN2C[C@H](O)C[C@H]2c2nc(-c3ccc(OC(F)(F)F)cc3)no2)cc1,i
CCCC(=O)Nc1ccccc1NC(=O)c1cccc(Cl)c1,i
COc1ccc(/C=C2/C=C(c3ccc(C)cc3)OC2=O)cc1OC,32.0%*
O=C(CSc1ncn[nH]1)c1ccc(Br)cc1,i
CCO[C@H]1COC[C@@H]1NC(=O)c1scc2c1OCCO2,i
COc1cccc(-c2nnnn2[C@H]2CO[C@H]3[C@@H]2OC[C@@H]3NC(=O)c2ccc(C(F)(F)F)cc2)c1,i
COc1cc(OC)cc(N2C(=O)CC(Sc3ncn[nH]3)C2=O)c1 (stereo not drawn),i
CCN1CCN(C(=O)c2cn(CC)c3ccc(S(=O)(=O)N4CCCCC4)cc3c2=O)CC1,i
SMILES,ST2 inh
CC1=Nc2ccccc2N=C(C)C1,i
COc1cc(NC(=O)CSc2nnc(-c3ccco3)c(-c3ccco3)n2)cc(OC)c1,31.0%*
CCOC(=O)C1(CCOc2ccccc2)CCN(C(=O)c2ccc3oc(C)cc3c2)CC1,i
CC1(C)[C@H]2CC=C(CN3CCN(c4ccc([N+](=O)[O-])cc4)CC3)[C@@H]1C2,42.0%*
COc1cc(OC)c(CN2CCN(c3ncccn3)CC2)cc1Br,i
CCOc1c(N2CCN(c3cc(Cl)ccc3C)CC2)c(=O)c1=O,i
CC(C)N1CCC(CNC(=O)CCC2CCCC2)C1 (stereo not drawn),i
COCCN(CCOC)CC[C@@H]1CC[C@H](O)[C@@H](C(=O)Nc2ccccc2)O1,38.0%*
Cc1ccc(-n2nc3ccc(NC(=O)COc4ccccc4)cc3n2)cc1Cl,i
O=S(=O)(c1cccc(Cl)c1Cl)N1CCOCC1,i
Cc1cc2c(cc1O)NC(=O)CC2c1cc(=O)n2c3c(cccc13)CCC2 (stereo not drawn),i
CCc1ccccc1NS(=O)(=O)c1ccc(Cl)cc1,i
Cc1cc(NC(=O)CN2C(=O)S/C(=C\c3ccccc3)C2=O)no1,i
CCC(=O)N1c2ccccc2-c2nnc(SC)nc2OC1c1sccc1C (stereo not drawn),i
Cc1ccc(OCC(=O)Nc2ccc(C)cc2[N+](=O)[O-])c(C)c1,i
Cc1ccc(S(=O)(=O)N2CCN(c3nc(C)cc(N4CCCC4)n3)CC2)c(C)c1,i
CCn1c(C)csc1=NC(=O)c1ccccc1O,i
CCOc1cc(/C=C2\C(=O)Nc3ccc(Br)cc32)c(Br)cc1OC,41.0%*
O=C(Cn1cnc2c(cnn2-c2ccccc2)c1=O)N1CCN(c2ccccc2)CC1,i
CCOC(=O)C1(C)C(=O)OC(c2ccc(Cl)cc2)C(C)(C)C1=O (stereo not drawn),i
N#Cc1ccc(OC(=O)Cn2c3ccccc3c(=O)c3ccccc32)cc1,i
Cc1ccn2c(Nc3ccc4c(c3)OCO4)c(-c3ccccn3)nc2c1,31.0%*
O=C(C1CC1)N1CCc2cc(S(=O)(=O)N3CCN(c4ccc(F)cc4)CC3)ccc21,i

# Screening results from PubChem.
